Experimental data taken from the supplement of paper PMC10646978.
± gives the standard deviation.

Assays:
Details in all cases: modulator concentration 10 µM
[1] = tested on: RAW-Dual (murine macrophage reporter line); assay: NF-kB reporter (SEAP) activity fold change vs agonist alone; higher = enhanced NF-kB activity
Method in brief: (§1)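 RAW-Dual murine macrophage reporter cells were plated at 50 000 per well in 384-well plates, pin-transferred compound to 10 μM final, and pre-incubated for 1 hour at 37 °C before a PRR agonist was added and the cells incubated overnight. NF-κB activity was read from supernatant SEAP with QUANTI-Blue at 620 nm absorbance, and IRF activity from Lucia luciferase with QUANTI-Luc by luminescence. Each signal was expressed as fold change by dividing by the mean agonist-only control on the same plate. Two replicate plates were averaged, with errors obtained by propagation.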

[2] = tested on: RAW-Dual (murine macrophage reporter line); assay: IRF reporter (Lucia luciferase) activity fold change vs agonist alone; higher = enhanced IRF activity
Method in brief: as §1

[3] = tested on: RAW-Dual (murine macrophage reporter line); assay: viability score (confluency relative to resting cells, overnight) (fraction); higher = more viable, active = viable (0.7 or more)
Method in brief: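 Two confluency masks, generated with IncuCyte software over all imaged wells, were applied to IncuCyte images of RAW-Dual macrophages. The cells, in 384-well plates, had been exposed overnight to 10 μM final compound. The viability score is confluency as a fraction of resting cells, and a compound met the cutoff only with both masks above 70% of resting cells.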

[4] = agonist: CpG ODN 1826 0.5 ug/mL

SMILES | NF-kB reporter [1, 4] | NF-kB reporter ([1]; agonist: LPS 0.1 ug/mL) | NF-kB reporter ([1]; agonist: MPLA […]) | IRF reporter ([2]; agonist: 3'3'-cGAMP 10 ug/mL) | IRF reporter ([2]; agonist: LPS 0.1 ug/mL) | IRF reporter ([2]; agonist: MPLA […]) | viability score [3]
CC[C@@H](C(N)=O)N1CCCC1=O | 1.04 ± 0.1 | 1.05 ± 0.059 | 0.993 ± 0.056 | 1.06 ± 0.17 | 0.88 ± 0.075 | 0.863 ± 0.15 | 1 (active)
Cc1ccccc1N1C(=O)C(=Cc2ccc(-c3ccc(C(=O)O)c(Cl)c3)o2)C(=O)NC1=S | 0.617 ± 0.049 | 1.05 ± 0.067 | 0.9 ± 0.066 | 0.692 ± 0.017 | 1.24 ± 0.24 | 0.964 ± 0.2 | 1.01 (active)
Br.CN1C2CC(OC(=O)C(CO)c3ccccc3)CC1C1OC12 (centres undefined) | 1.32 ± 0.32 | 0.999 ± 0.051 | 1.01 ± 0.074 | 1 ± 0.034 | 1.19 ± 0.13 | 1.19 ± 0.13 | 0.985 (active)
NC(=O)Cn1c(Cc2ccccc2Cl)nc2ccccc21 | 0.97 ± 0.061 | 0.84 ± 0.074 | 0.912 ± 0.031 | 0.996 ± 0.06 | 1.06 ± 0.093 | 0.99 ± 0.13 | 0.997 (active)
CCN(CC)CCOC(=O)C(O)(c1ccccc1)c1ccccc1.Cl | 1.16 ± 0.16 | 1.04 ± 0.41 | 0.923 ± 0.066 | 1.38 ± 0.043 | 1.03 ± 0.3 | 1.44 ± 0.11 | 0.98 (active)
CC(C(O)c1ccccc1)N(C)C (centres undefined) | 0.96 ± 0.084 | 0.883 ± 0.065 | 0.955 ± 0.091 | 0.995 ± 0.031 | 1.26 ± 0.12 | 1.3 ± 0.19 | 1 (active)
O=C1NC(=O)N(c2ccccc2F)C(=O)C1=Cc1cc(Cl)ccc1OCc1ccc([N+](=O)[O-])cc1 | 0.892 ± 0.071 | 1.05 ± 0.078 | 0.744 ± 0.045 | 0.741 ± 0.018 | 0.972 ± 0.087 | 0.855 ± 0.16 | 1.01 (active)
CC(=O)Nc1ccc(C(=O)NCC#CCN(C)C)cc1 | 0.899 ± 0.04 | 0.879 ± 0.083 | 1.07 ± 0.058 | 1.04 ± 0.057 | 1.17 ± 0.29 | 1.3 ± 0.45 | 1 (active)
NC(=O)CN1CC(O)CC1=O (centres undefined) | 1.04 ± 0.079 | 1.04 ± 0.051 | 1 ± 0.03 | 0.961 ± 0.081 | 1.02 ± 0.082 | 0.954 ± 0.097 | 0.996 (active)
O=C(O)CCCc1ccc(N(CCCl)CCCl)cc1 | 1.03 ± 0.17 | 1.03 ± 0.084 | 1.11 ± 0.13 | 0.912 ± 0.027 | 1.29 ± 0.28 | 1.08 ± 0.12 | 0.994 (active)
CCCC(=O)c1ccc(N2CCNCC2)c(F)c1 | 0.404 ± 0.023 | 1.12 ± 0.069 | 0.961 ± 0.082 | 0.861 ± 0.043 | 1.4 ± 0.14 | 1.66 ± 0.18 | 0.951 (active)
COC(=O)COc1ccc(C=C2C(=O)NC(=S)N(c3cccc(Cl)c3Cl)C2=O)cc1OC | 0.959 ± 0.09 | 1.04 ± 0.086 | 0.932 ± 0.063 | 0.909 ± 0.048 | 1.35 ± 0.12 | 1.14 ± 0.12 | 1.01 (active)
CCOC(=O)c1ccccc1-c1ccc(C=C2C(=O)NC(=O)N(c3ccc(C)cc3)C2=O)o1 | 0.912 ± 0.071 | 0.931 ± 0.058 | 0.971 ± 0.087 | 0.999 ± 0.061 | 1.4 ± 0.081 | 1.7 ± 0.14 | 0.951 (active)
CC(=O)OC1CCC2(C)C(=CCC3C4CCC(=O)C4(C)CCC32)C1 (centres undefined) | 0.92 ± 0.084 | 0.901 ± 0.076 | 0.863 ± 0.092 | 0.969 ± 0.031 | 1.08 ± 0.095 | 1.15 ± 0.13 | 1 (active)
O=C1CCC(=O)N1C1CC2CCC(C1)N2C(=O)Cc1cccc2ccccc12 (centres undefined) | 0.977 ± 0.049 | 1.12 ± 0.099 | 0.913 ± 0.11 | 1.08 ± 0.066 | 1.25 ± 0.076 | 1.16 ± 0.21 | 1.01 (active)
O=c1[nH]c2ccccc2n1CCCN1CCC(n2c(=O)[nH]c3cc(Cl)ccc32)CC1 | 0.114 ± 0.018 | 1.14 ± 0.082 | 0.973 ± 0.074 | 0.865 ± 0.026 | 1.31 ± 0.14 | 1.12 ± 0.092 | 0.981 (active)
N=C(N)NOCCC(N)C(=O)O (centres undefined) | 1.02 ± 0.076 | 1 ± 0.058 | 1.02 ± 0.03 | 0.979 ± 0.057 | 0.938 ± 0.12 | 0.931 ± 0.13 | 0.998 (active)
CCOC(=O)c1ccccc1-c1ccc(C=C2C(=O)NC(=O)N(c3ccccc3C)C2=O)o1 | 0.727 ± 0.082 | 0.444 ± 0.025 | 0.358 ± 0.051 | 0.655 ± 0.023 | 0.631 ± 0.096 | 0.321 ± 0.088 | 0.0805 (inactive)
CCOC(=O)Nc1ccc(NCc2ccc(F)cc2)cc1N | 0.882 ± 0.039 | 1.09 ± 0.086 | 0.936 ± 0.051 | 0.893 ± 0.044 | 1.2 ± 0.33 | 1.33 ± 0.51 | 1.01 (active)
CCN(CC)CCNC(=O)C(O)(c1ccccc1)c1ccccc1 | 0.873 ± 0.071 | 0.937 ± 0.066 | 0.964 ± 0.038 | 0.968 ± 0.076 | 0.991 ± 0.17 | 0.923 ± 0.23 | 0.998 (active)
CCCC(=O)c1ccc(N2CCN(C)CC2)c(F)c1 | 0.956 ± 0.097 | 0.876 ± 0.1 | 0.906 ± 0.088 | 1.02 ± 0.056 | 1.22 ± 0.17 | 1.27 ± 0.24 | 1.03 (active)
CN1Cc2c(ccc3c2OCO3)C2C(O)Cc3cc4c(cc3C21)OCO4 (centres undefined) | 1.75 ± 0.13 | 1.49 ± 0.12 | 1.79 ± 0.19 | 0.269 ± 0.012 | 1.64 ± 0.22 | 2 ± 0.38 | 0.883 (active)
COc1cc2c(cc1OC)C1C(=O)c3ccc4c(c3OC1CO2)CC(C(C)C)O4 (centres undefined) | 1.11 ± 0.19 | 1.48 ± 0.12 | 2.31 ± 0.18 | 0.857 ± 0.06 | 1.89 ± 0.32 | 2.1 ± 0.4 | 0.976 (active)
CCC1CN2CCC1CC2C(O)c1ccnc2ccc(OC)cc12 (centres undefined) | 1.05 ± 0.25 | 1.16 ± 0.066 | 1.1 ± 0.08 | 0.565 ± 0.021 | 1.21 ± 0.17 | 1.33 ± 0.26 | 0.983 (active)
CC12CCC3C(CCC4CC(O)CCC43C)C1CCC2=O (centres undefined) | 0.888 ± 0.066 | 1.04 ± 0.051 | 0.98 ± 0.021 | 0.949 ± 0.1 | 0.985 ± 0.033 | 0.972 ± 0.11 | 1.01 (active)
Cc1c(NN=C2C(=O)NC(=O)NC2=O)c(=O)n(-c2ccccc2)n1C | 1.02 ± 0.1 | 1.03 ± 0.086 | 0.958 ± 0.042 | 0.951 ± 0.13 | 1.08 ± 0.096 | 0.932 ± 0.14 | 0.999 (active)
C[C@@H]1CC[C@H]2[C@@H](C)C(=O)O[C@@H]3O[C@@]4(C)CC[C@@H]1[C@]32OO4 | 0.961 ± 0.086 | 0.916 ± 0.052 | 1.11 ± 0.11 | 1.04 ± 0.048 | 1.13 ± 0.065 | 1.17 ± 0.099 | 0.985 (active)
